In PubChem BioAssay:

biological target: Left-right determination factor 2 (Homo sapiens) (UniProt O00292); experiment: LEFTY2 binders on small-molecule microarrays, primary screen, biochemical, small-molecule microarray, 635 nm fluorescence scan (AID 1110); settings: LEFTY2 binding, higher = more signal
Sequence (O00292 whole entry, looked up): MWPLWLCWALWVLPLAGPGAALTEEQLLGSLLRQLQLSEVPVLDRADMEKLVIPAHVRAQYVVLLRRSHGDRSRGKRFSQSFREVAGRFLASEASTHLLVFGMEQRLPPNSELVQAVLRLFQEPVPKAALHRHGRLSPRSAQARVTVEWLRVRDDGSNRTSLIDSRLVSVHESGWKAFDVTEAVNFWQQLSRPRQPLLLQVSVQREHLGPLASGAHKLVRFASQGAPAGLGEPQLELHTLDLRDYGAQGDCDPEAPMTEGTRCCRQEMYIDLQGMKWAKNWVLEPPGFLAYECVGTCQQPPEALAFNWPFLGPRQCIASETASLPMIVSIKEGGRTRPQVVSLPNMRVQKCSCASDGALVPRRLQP

Structure (SMILES) | composite z-score
C=C(COC)/C(=C/C[C@@H](OC(C)=O)c1ccc(OCCO)cc1)c1cnc2ccccc2c1 | 0.989
CN(C)CCCCCCNC(=O)[C@@H]1C[C@@H]2C(=O)N[C@@H](Cc3ccccc3)C(=O)N2[C@@H]1c1ccc(O)cc1 | 1.02
Cc1nc2cc(Br)ccc2c(=O)o1 | 0.4
COCCOC(=O)N1C(=O)[C@@]2(c3ccccc31)[C@H](c1ccc(O)cc1)N1[C@H](c3ccccc3)[C@H](c3ccccc3)OC(=O)[C@H]1[C@@H]2C(=O)Nc1nc2ccccc2s1 | 0.118
COCC(=C=CC[C@@H](O)c1cccc(OCCO)c1)C[C@@H](O)c1ccccn1 | 0.493

biological target: Calmodulin-1 (Homo sapiens) (UniProt P0DP23); experiment: CALM1 binders on microarrays, EGTA buffer, profiling panel, biochemical, small-molecule microarray, Cy5-labelled CALM1 (AID 1111); settings: Cy5-CALM1 binding fluorescence, higher = more signal;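 also: labelled calmodulin applied in Tris saline Tween buffer holding calcium plus EGTA and DTT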

Structure (SMILES) | composite z-score
Cc1ccccc1C(O)C1C=CC2C(=O)N(c3ccccc3)C(=O)C2N1Nc1ccc(C(C)C)cc1 (stereo unspecified) | 1.22
CCS[C@H]1[C@@H](C(=O)O)[C@H](c2ccc(C)cc2)N(S(=O)(=O)c2ccc(C)cc2)[C@@H]1CC | 0.83
COc1cc(NN2C(C(O)c3ccco3)C=CC3C(=O)N(c4ccccc4)C(=O)C32)cc(OC)c1OC (stereo unspecified) | -0.3
CNS(=O)(=O)c1ccc(C)cc1 | -0.206
O=C1N(Cc2ccccc2)c2ccccc2[C@@H]2OC(c3ccc(OCCCO)cc3)=N[C@]12CCS(=O)(=O)c1ccccc1 | 1.61
COc1cc2c(cc1O)C(C1CC1)N(Cc1sc3ccccc3c1Cl)CC2 (stereo unspecified) | 0.131
Oc1ccc2cc[n+](Cc3sc4ccccc4c3Cl)cc2c1 | -0.481
CC(C)N1C(=O)C[C@@](C(=O)NCC(F)(F)F)(c2ccc([N+](=O)[O-])cc2)[C@H]1c1ccc(CO)cc1 | -0.273
COCCCNC(=O)[C@@]1(C)c2ccccc2C(=O)N(C(C)C)[C@H]1c1ccc(CO)cc1 | -0.342
COCCOC(=O)N1C(=O)[C@@]2(c3cc(C#CCC(C(=O)OC)C(=O)OC)ccc31)[C@H](c1ccccc1OCCO)N1[C@H](c3ccccc3)[C@H](c3ccccc3)OC(=O)[C@H]1[C@@H]2C(=O)N1CCN(c2ncccn2)CC1 | 1.92
CCOC(=O)[C@H]1C/C=C/C[C@H](C(=O)OCC)C(=O)O[C@H]2[C@@H](OC)O[C@H](CO)[C@@H](OC(=O)c3c(OC)cccc3OC)[C@@H]2OC1=O | 0.34
C=C(COC)/C(=C/C[C@@H](OC(=O)c1ccncc1)c1ccc(CO)o1)c1cc(C(=O)OC)ccc1OC | 0.209
CC(C)N1C(=O)c2ccccc2[C@](C)(C(=O)NCCN2CCOCC2)[C@@H]1c1ccc(CO)cc1 | -0.454
COCCCNC(=O)[C@@H]1c2ccccc2C(=O)N(Cc2ccccc2Cl)[C@H]1c1ccc(CO)cc1 | -0.48
CC(C)NC(=O)[C@@]1(c2ccc([N+](=O)[O-])cc2)CC(=O)N(C2CCCCC2)[C@@H]1c1ccc(CO)cc1I | 0.249
C=C(CCCC)/C(=C/C[C@H](OC(C)=O)c1ccccc1OCCO)c1cc(C(=O)OC)ccc1OC | -0.621
COCCOC(=O)N1C(=O)[C@@]2(c3cc(C#Cc4ccc(OC)cc4)ccc31)[C@H](c1ccc(O)cc1)N1[C@H](c3ccccc3)[C@H](c3ccccc3)OC(=O)[C@H]1[C@@H]2C(=O)N1CCc2cc(OC)c(OC)cc2C1 | 1.74
O=C1C2C=CC(C(O)Cc3ccccc3)N(n3cnnc3)C2C(=O)N1Cc1ccccc1 (stereo unspecified) | 0.841
C=CC[C@]1(C(=O)NCc2ccccc2)N=C(c2ccc(OCCCO)cc2)O[C@H]1c1ccccc1N=[N+]=[N-] | 1.96
CCOC(=O)C[C@H]1[C@H](OC(=O)c2ccc(C(=O)c3ccccc3)cc2)[C@@H](NC(=O)c2ccc3ccccc3n2)c2cc(OCCCO)ccc2N1C(=O)c1ccccc1 | 1.47
CN(C)C(=O)[C@@]1(CCS(=O)(=O)c2ccccc2)COC(c2ccc(OCCCO)cc2)=N1 | 0.614
COc1ccccc1CN1C(=O)c2ccccc2[C@@H](C(=O)NC2CC2)[C@@H]1c1ccc(CO)cc1 | 0.522
COC(=O)[C@H](Cc1ccccc1)N[C@@H](/C=C/C1CC1)[C@H](O)Cc1ccccc1 | 0.125
O=C1C2C=CC(C(O)c3cccc4ccccc34)N(Nc3ccccc3F)C2C(=O)N1c1ccccc1 (stereo unspecified) | 1.84
O=C(CS)NCCCCCCNC(=O)[C@@H]1C[C@@H]2C(=O)N[C@@H](Cc3ccccc3)C(=O)N2[C@@H]1c1cccc(OCCO)c1 | 0.309
NC(=O)NCC#Cc1ccc2c(c1)[C@]1(C(=O)N2)[C@H](C(N)=O)[C@H]2C(=O)O[C@H](c3ccccc3)[C@H](c3ccccc3)N2[C@@H]1c1ccc(O)cc1 | 0.721
